From the supplement of paper PMC6555819

tested on: VDR:RXRa (NR concentration 270 nM, RXRa partner concentration 90 nM); test: PBM binding z-score (relative to random genomic background probes); higher = stronger binding; sequences stand for … in GC…GCGATTGACAGCGTAGAATGAAGG
Protocol: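 Protein-binding microarray (Agilent 4x180K custom design, double-stranded 60-nt probes: 5' GC cap, 34-nt variable region, 24-nt constant primer region; full probe sequence given). Purified or IVT nuclear receptor:RXRα heterodimers (3:1 NR:RXRα, mostly 270:90 nM) or homodimers were incubated for 1 h in PBS with 2% milk and no ligand, then detected with Alexa488 antibodies. Fluorescence from o1-orientation probes (~5 replicates averaged) was converted to z-scores against 500 random hg19 background probes. Variable regions are seed direct-repeat (DR0–DR5) sites, all their single-nucleotide variants and half-site ablations.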

Row | Sequence | PBM binding z-score
1 | CCTGCTAGGTCATGGGCAGCTAATCTACAGTATG | 1.19
2 | CGTCCGAGGTCAGCAGGTCAGTGAAAGCGACGTG | 4.86
3 | GCTAGGTGGTCAGTAAAAGGTCACACACCGGTCG | 4.22
4 | TCTAGCAGGCCAGAGGGTCACTCGAGAGGTACGG | 1.39
5 | TTACCACGGTGAGCTGAGGTCGTTGATCCAACTC | 1.57
6 | CCTACTGGACCAAAAAGGTCATTGATGCCGATAA | 4.77
7 | CAAACCAGGTCACCGGAAGGTCAAAGTCCGCATG | 6.39
8 | GCTGCTAGGACAGGTTGGTCAGCTAACGGGTACG | -0.674
9 | GCTAGTAGTTGAAAGGGCAACCGAATGATTCTCG | 0.183
10 | ACTAGCAGGCCAAGTTTGGGTCACACAAACAAAG | 0.933
11 | TCGATTAGGTTAGTCGGGGCATTCAGCCAACATA | 2.14
12 | TCTTGTAGATCAGCAAGTTAAGAAAGCTGGCCAA | 0.28
13 | CCGAATAGGTTATGGGGCATTCAGGCAACGGTGA | 0.258
14 | AGAATGAGGTTACCAAAGATCAGGGGAACGCTTG | 1.49
15 | CCTACTGGGCCATCCAGAGGTCATTGATCATATG | 4.12
16 | TCTCGGAGGACACGAAGGTCATAGCTTTCCAGAG | 4.04
17 | ACTGTTAGTTGACTTAGGGCAACCGATACGACGC | 0.59
18 | ACTGGCAGGCCAAGGGTCACTCAAGATTAGTCCG | 2.69
19 | TTACCAAGGTGAAGGTCGATGATCCCTCTGTAGA | 0.54
20 | GCTATCAGTTGAAAGGGCAACCGAATGATTCTCG | 0.34

Row | Sequence | PBM binding z-score
21 | TCTATTAGTTGAAGGGCAAACGACGAGTCCGTTT | 1.45
22 | CCTACTGGGCCAAAAAGGGCATTGATGCCGATAA | 1.01
23 | ACTATTAGTTGACTTCGGGCAACCGATACGACGC | 0.179
24 | CGTCCAAGGTCAAGGTCAGTGGAAGAGACTCGAA | 4.89
25 | ATCTCTAGGTAAATTTCAGTGAAAGATCGATAGA | 0.297
26 | CCTCGGCGGACAACAGGAGGTCAGAGCTGCCAGA | 0.818
27 | GGAATGAGGGCAAGTTGATAGCAGAGTTTGATGG | 1.18
28 | TCTATTAGTGGATTAGGGCAACCGAAACAGCGGA | 0.547
29 | CGAATTAGGTCAAGGACAGTGAATCTCCGCACGC | 1.61
30 | CTCGAAAGGTCGTGCTCAGGTGAGTGTACCAAAC | 3.44
31 | ATATCTAGGTTAAGGGTCATTCAGGTTGGTTCGC | 5.89
32 | TCTATTAGTTTAAGGGCAACCGACGAGTCCGTTT | 1.61
33 | TCTAGATGGTCACGGAGGTCACACACGACGGGTA | 6.25
34 | AGTCCAAGTTCATCTAGGTAACGTAAGATATGCT | 4.48
35 | ACAGACAGGTGATGAAGGTAACTCCGGCTATCAT | 0.125
36 | GCAGACAGGTGAAAAGCAGGTAACTCAGGGTGGC | -0.329
37 | ATACCAAGGCGATCGTGAGGTCGTTGATACTAAC | 1.51
38 | GGAACGAGGGCATGTTGATAGCAGAGTTTGATGG | 0.929
39 | TCTACTAGGTCAGTTGGTCAGCTAACGAGCTGCC | 0.701
40 | TCTACTAGGTCAACGATGGTCAGCTAATCTGCTA | 2.27
